Hits are enriched below; roughly 4.7% of the tested compounds scored in any of these assays.
rCAG binder – r(CAG) repeat RNA binding | TO-PRO-1 dye displacement fluorescence | inhibition, % at 3 µM | actives 1.3% (n = 370,000) | AID 651821;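 active = inhibition above the plate cutoff, the mean of all test compounds on that plate plus 3 SD, cut at about 35% in these data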;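 also: higher means more dye released from RNA so lower well fluorescence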
ADAM10 inh – inhibits human ADAM10. AID 720582. O14672. recombinant ADAM10, EDANS/DABCYL FRET peptide cleavage, 3 h. actives 0.62% (n = 370,000). inhibition, % at 7 µM;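 active = inhibition above a per-campaign cutoff equal to the mean of compounds falling between control-based bounds plus 3 SD, cut at about 20% in these data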
ADAM17 inh – inhibitors of human ADAM17. P78536. recombinant ADAM17, EDANS/DABCYL FRET peptide cleavage. actives 0.83% (n = 370,000). inhibition, % at 6.95 µM;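 active = inhibition above the mean of compounds lying between control limits plus 3 SD, set per campaign, cut at about 8.5% in these data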
Target sequence (P78536 215-824 limits assumed): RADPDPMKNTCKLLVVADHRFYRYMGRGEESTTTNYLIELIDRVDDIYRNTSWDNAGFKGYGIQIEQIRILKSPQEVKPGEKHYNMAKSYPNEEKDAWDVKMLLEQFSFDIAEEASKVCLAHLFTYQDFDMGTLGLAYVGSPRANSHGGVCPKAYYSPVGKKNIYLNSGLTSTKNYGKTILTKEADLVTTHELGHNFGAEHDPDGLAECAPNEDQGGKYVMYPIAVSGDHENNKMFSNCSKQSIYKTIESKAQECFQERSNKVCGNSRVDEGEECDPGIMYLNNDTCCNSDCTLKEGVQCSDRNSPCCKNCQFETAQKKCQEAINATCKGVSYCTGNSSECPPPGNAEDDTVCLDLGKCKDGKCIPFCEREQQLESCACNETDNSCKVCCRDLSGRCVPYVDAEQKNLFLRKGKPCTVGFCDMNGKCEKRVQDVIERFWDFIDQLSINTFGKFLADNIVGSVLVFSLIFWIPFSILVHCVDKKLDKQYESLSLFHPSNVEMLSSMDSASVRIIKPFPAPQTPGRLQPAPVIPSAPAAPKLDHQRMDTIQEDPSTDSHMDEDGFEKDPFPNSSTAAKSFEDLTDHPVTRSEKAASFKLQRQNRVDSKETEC
proKLK7 act – proKLK7 (human) activation, primary screen. activation, % at 7 µM. P49862. actives 0.9% (n = 370,000). purified proKLK7, EDANS-DABCYL substrate fluorescence; 100% is mature enzyme control, 0% vehicle;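 active = activation above the mean of all tested compounds plus 3 SD, computed per campaign excluding outliers beyond control limits, cut at about 13% in these data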
MPTP inh – inhibitors of mitochondrial permeability transition pore; isolated mouse mitochondria, Ca2+ swelling absorbance, 30 min; inhibition, % at 10 µM; actives 1.4% (n = 360,000); AID 602449;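 active = inhibition of 50% or more, scaled per plate between neutral and stimulator controls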
Pemphigus Ab inh – blocks pemphigus antibody binding to human desmoglein-3. P32926. DSG3-coupled beads, scFv-anti-DSG3-GFP binding, flow cytometry; hits give low values. binding (percent of control), % at 10 µM. actives 0.48% (n = 310,000). AID 588358;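 active = binding more than 3 SD below its plate's average and above zero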;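 also: hits lower antibody fragment binding to DSG3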
Rh123 counter – mitochondrial membrane potential, counter-screen | inhibition, % at 10 µM | actives 78% (n = 5,000) | shares compounds with MPTP inh | isolated mitochondria, Rhodamine 123 fluorescence; in the data active = inhibition above about 22%
rCAG bind conf – r(CAG) RNA repeat binding, confirmation. actives 70% (n = 4,300). inhibition, % at 3 µM. TO-PRO-1 dye displacement fluorescence. shares compounds with rCAG binder;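 active = inhibition above a per-plate cutoff, the mean inhibition of sample wells plus 3 SD, cut at about 35% in these data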;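 also: loss of TO-PRO-1 fluorescence as compound displaces dye from 1x1 AA loop RNA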
dCAG dye counter – DNA CAG dye complex inhibition counter-screen. shares compounds with rCAG binder. d(CAG) DNA oligo TO-PRO-1 dye displacement, fluorescence. inhibition, % at 3 µM. actives 94% (n = 4,300);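 active = inhibition above its plate's cutoff, the mean test-well inhibition plus 3 SD, cut at about 4.8% in these data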;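 also: hits displace the dye from DNA and so lower well fluorescence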
ADAM10 confirm – confirmation of inhibitors of human ADAM10 | shares compounds with ADAM10 inh | ADAM10 QFRET peptide cleavage, EDANS fluorescence | inhibition, % at 6.95 µM | actives 1% (n = 2,100) | AID 743208;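 active = inhibition above about 20% chosen separately for each screening run, limit read from the data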
ADAM17 ctr – inhibits human ADAM17 in ADAM10 exosite counter-screen | actives 0.5% (n = 2,100) | inhibition, % at 6.95 µM | ADAM17 QFRET peptide cleavage, EDANS fluorescence | shares compounds with ADAM10 inh;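 active = mean triplicate inhibition above the solvent-only control wells' mean plus 3 SD, cut at about 12% in these data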
ADAM10 counter – counter-screen for ADAM17 exosite inhibitors: inhibitors of human ADAM10. shares compounds with ADAM17 inh. recombinant ADAM10, EDANS/DABCYL FRET peptide cleavage, 3 h. inhibition, % at 6.95 µM. actives 47% (n = 2,900);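 active = mean inhibition over the triplicate runs exceeds the activity threshold set in the earlier primary screen, cut at about 20% in these data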
ADAM17 confirm – confirmation of inhibitors of human ADAM17; recombinant ADAM17, EDANS/DABCYL QFRET peptide cleavage; shares compounds with ADAM17 inh; inhibition, % at 6.95 µM; actives 65% (n = 2,900); AID 743257;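 active = mean inhibition across replicates above the hit cutoff set in the primary screen, cut at about 8.5% in these data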
Of the large screens only hits and unclear results are named; the others gave an inactive call (follow-up assays come after a bar, where shown).

Cc1cc(N2CCN(C(=O)OC(C)(C)C)C[C@@H]2C)ccc1Br	none (no result: MPTP inh, Pemphigus Ab inh)
N#CCCn1nc(-c2ccc([N+](=O)[O-])cc2)cc1Nc1ccccc1NC(=O)C(F)(F)F	ADAM10 inh 36.4, ADAM17 inh 19.6, MPTP inh 92.9 | Rh123 counter 91.4 | ADAM10 confirm inactive | ADAM17 ctr inactive | ADAM10 counter inactive | ADAM17 confirm 9.5
Cn1c(CC(=O)Nc2ccccc2F)nnc1SCC(=O)NC1CCCCC1	none
CCOC(=O)c1nn(-c2ccc(C)cc2)cc1O	none
CCOC(=O)c1ccccc1NC(=O)C1CC(=O)N(C(C)(C)C)C1 (centres undefined)	none
COc1ccc(Cl)cc1NC(=S)NCCC(c1ccccc1)c1ccccc1	ADAM17 inh 9.8, MPTP inh 66.9 | Rh123 counter 91.3 | ADAM10 counter 19.8 | ADAM17 confirm inactive
COc1ccc([N+](=O)[O-])cc1NC(=O)CSc1ccc2ccccc2c1	ADAM17 inh 9.6, MPTP inh 61.8 | Rh123 counter 31.2 | ADAM10 counter 20.9 | ADAM17 confirm inactive
CCC[C@H]1[C@@H](NC(=S)Nc2ccccc2Cl)CC[C@@]23CCCN2C(=O)CCC[C@@H]13	none (no result: rCAG binder, proKLK7 act, MPTP inh, Pemphigus Ab inh)
CC(C)N=c1scc(-c2cccs2)n1/N=C/c1ccc(O)c(O)c1O	rCAG binder 46, ADAM17 inh 9.3, MPTP inh 95 (no result: Pemphigus Ab inh) | Rh123 counter 50 | rCAG bind conf 56 | dCAG dye counter 31 | ADAM10 counter inactive | ADAM17 confirm 12
O=C(Nc1ccccc1)Nc1cccc(Cl)c1Cl	ADAM17 inh 11.8, MPTP inh 92.9 | Rh123 counter 96.6 | ADAM10 counter inactive | ADAM17 confirm inactive
COc1cc(NC(=S)NCCC(c2ccccc2)c2ccccc2)c(OC)cc1Cl	ADAM17 inh 9.7, MPTP inh 96.7 | Rh123 counter 80.8 | ADAM10 counter 25.2 | ADAM17 confirm 13.6
CCc1cc(=O)[nH]c(SCCc2ccccc2)n1	none (no result: rCAG binder, ADAM10 inh, ADAM17 inh, proKLK7 act)
CCOC(=O)[C@@]12CCCC3=C1N(CCC3)C(=O)[C@H]2CC(=O)N1CCN(C(=O)c2ccco2)CC1	none (no result: MPTP inh, Pemphigus Ab inh)
CCOc1ccc(NS(=O)(=O)c2cc(NC(=O)c3cccc(C)c3)ccc2Cl)cc1	ADAM10 inh 31, ADAM17 inh 14, MPTP inh 89 | Rh123 counter 41 | ADAM10 confirm inactive | ADAM17 ctr inactive | ADAM10 counter 31 | ADAM17 confirm 19
COc1ccc([N+](=O)[O-])cc1NC(=S)NC(NC(=O)C(c1ccccc1)c1ccccc1)C(Cl)(Cl)Cl (centres undefined)	rCAG binder 46.9, ADAM10 inh 32.1, ADAM17 inh 19.2, MPTP inh 94.6 | Rh123 counter 63.5 | rCAG bind conf 38.7 | dCAG dye counter 23.4 | ADAM10 confirm inactive | ADAM17 ctr inactive | ADAM10 counter 29.1 | ADAM17 confirm 13.9
CCCCN(C(=O)Cc1ccc2c(c1)OCCO2)c1c(N)n(CC(C)C)c(=O)[nH]c1=O	none
Cc1ccccc1NC(=O)c1cc(C(=O)c2cc(Cl)ccc2O)cn(-c2ccccc2C)c1=O	ADAM17 inh 9.7, MPTP inh 90.5 | Rh123 counter 74.8 | ADAM10 counter inactive | ADAM17 confirm inactive
COc1ccc([N+](=O)[O-])cc1NC(=O)C(C)c1ccccc1 (centres undefined)	none
O=C1CCCC(=O)N1c1ccc(N2CCN(c3ccccc3)CC2)c([N+](=O)[O-])c1	none
O=S(=O)(c1ccc(Cl)cc1)N1CCCC(c2nc(-c3ccc(F)cc3)no2)C1 (centres undefined)	none
CCCCOCCCNC(=O)C[C@@H]1C[C@@]2(C(=O)OCC)CCCC=C2N(Cc2cccc3ccccc23)C1=O	none (no result: Pemphigus Ab inh)
O=C(Cc1cccs1)Nc1nc(-c2ccc(F)cc2F)cs1	ADAM17 inh 14, MPTP inh 73 | Rh123 counter 91 | ADAM10 counter inactive | ADAM17 confirm 11
NS(=O)(=O)c1ccc(Sc2ccccn2)c([N+](=O)[O-])c1	none
Cc1nc2[nH]c(=O)n(O)c(=O)c2s1	none
Cn1nc(CC(=O)N2CCN(c3ccccc3)CC2)c2ccccc2c1=O	none
CCOC(=O)c1ccc(NC(=S)NCc2ccc(F)cc2)cc1	ADAM17 inh 12, MPTP inh 88 | Rh123 counter 82 | ADAM10 counter inactive | ADAM17 confirm 10
CCc1ccccc1NCC(=O)Nc1ccc(Cl)c(C(F)(F)F)c1	ADAM10 inh 35, ADAM17 inh 17, MPTP inh 69 | Rh123 counter 86 | ADAM10 confirm inactive | ADAM17 ctr inactive | ADAM10 counter 40 | ADAM17 confirm 19
Cc1ccc(NC(=O)c2ccc(Nc3c([N+](=O)[O-])cc([N+](=O)[O-])cc3[N+](=O)[O-])cc2)cc1	ADAM17 inh 10.2, MPTP inh 96.3 | Rh123 counter 74.1 | ADAM10 counter 23.3 | ADAM17 confirm 12.2
O=C(OC1CC2CCC(C1)[N+]21CCCC1)C(O)(c1ccccc1)c1ccccc1 (centres undefined)	none (no result: MPTP inh, Pemphigus Ab inh)
Cc1cc(Oc2ccccc2)nc(SCC(=O)Nc2ccc(Cl)c(Cl)c2)n1	ADAM17 inh 13.5, MPTP inh 73.1 | Rh123 counter 72.4 | ADAM10 counter inactive | ADAM17 confirm 11.9
O=C(Oc1ccc2c(=O)c(Oc3ccc4ccccc4c3)coc2c1)c1ccco1	none
